This is an account of results in PubChem BioAssay (EPA / NIEHS).

What is called AC50 is the concentration giving half of the maximal activity seen.

Records with an inconclusive call do not appear. The source made the active and inactive calls. Rule for the calls, unless noted: active = hit-call score of the fitted dose curve at least 0.9, where 1 is the maximum; inactive = score below 0.9.

A short description of experiment [1]: ATG_CMV_CIS: Attagene CIS-FACTORIAL HepG2 Assay for human CMV (Internal Marker) (AID 2282928).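 Note: endpoint acts as a background internal control marker rather than a target.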 As to conditions: HepG2 CMV promoter reporter, transcription factor profiling; actives raise or lower the signal. A digest of the protocol: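 Endogenous transcription factor activity read in HepG2 via transfected cis-promoter reporter units. After 24 h dosing, reporter mRNA measured by RT-PCR/capillary electrophoresis; gain or loss of signal fit relative to DMSO.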

The nature of experiment [2]: ATG_DR4_LXR_CIS: Attagene CIS-FACTORIAL HepG2 Assay for human Liver X Receptor (LXR), DR4 submotif (AID 2282929). The settings on record: HepG2 Attagene DR4 cis-reporter, mRNA transcription; actives raise or lower the signal. An outline of the steps: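 Transiently transfected HepG2 liver cells; cis-regulated reporters; 24 h dosing. RT-PCR plus CE read-out of reporter mRNA. DMSO baseline, bidirectional curve fitting.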

A short description of experiment [3]: ATG_AP_2_CIS: Attagene CIS-FACTORIAL HepG2 Assay for human Activator Protein 2 (AP-2) (AID 2282932). As to conditions: HepG2 AP-2 cis-reporter, Attagene transcription factor profiling; actives raise or lower the signal. An outline of the steps: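 HepG2 cells were transiently transfected with multiple cis-promoter reporter transcription units and dosed for 24 h. Reporter mRNA was measured by RT-PCR with capillary electrophoresis fluorescence; bidirectional fits relative to DMSO baseline.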

Experiment [4] addresses Transcription factor E2F1 (Homo sapiens) (UniProt Q01094). Put plainly: ATG_E2F_CIS: Attagene CIS-FACTORIAL HepG2 Assay for human E2F Transcription Factor 1 (AID 2282935). The settings on record: HepG2 Attagene cis-reporter, E2F reporter RNA transcripts; actives raise or lower the signal. An outline of the steps:
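HepG2 cells transiently transfected with multiplexed cis-element reporter units, dosed for 24 h. Reporter mRNA measured by RT-PCR, 6-FAM primer-extension labeling, HpaI digestion and capillary electrophoresis; bidirectional fit versus DMSO baseline.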

Experiment [5] is described as follows: ATG_M_61_CIS: Attagene CIS-FACTORIAL HepG2 Assay for M61 Transcription Factor (Internal Marker) (AID 2282937). The settings on record: HepG2 Attagene CIS-FACTORIAL M61 internal marker reporter; actives raise or lower the signal. An outline of the steps:
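Multiplexed reporter mRNA assay, HepG2 human hepatoma cells, 24 h treatment. Signal: FAM-labelled, HpaI-digested RT-PCR fragments by CE. Fit: bidirectional, baseline DMSO.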

A short description of experiment [6]: ATG_EGR_CIS: Attagene CIS-FACTORIAL HepG2 Assay for human Early Growth Response 1 (EGR1) (AID 2282938). The settings on record: HepG2 Attagene CIS-FACTORIAL EGR reporter mRNA; actives raise or lower the signal. A digest of the protocol: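 Multiplexed cis-reporter system in human hepatoma HepG2 cells, transiently transfected. Cells are dosed for 24 h; reporter transcripts are amplified, fluorescently tagged and sized by capillary electrophoresis, with DMSO as negative control.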

The nature of experiment [7]: ATG_Ets_CIS: Attagene CIS-FACTORIAL HepG2 Assay for human Erythroblast Transformation Specific (ETS) (AID 2282941). As to conditions: HepG2 ETS cis-reporter transcription, actives raise or lower the signal. An outline of the steps: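 Steps: transfect HepG2 with multiple reporter units; treat compound 24 h; isolate RNA, DNase-treat, reverse-transcribe; PCR-amplify, label with 6-FAM, digest with HpaI; separate by capillary electrophoresis. Activity fitted both directions versus DMSO.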

Experiment [8] deals with Hepatocyte nuclear factor 3-beta (Homo sapiens) (UniProt Q9Y261). Put plainly: ATG_FoxA2_CIS: Attagene CIS-FACTORIAL HepG2 Assay for human Forkhead box A2 (FOXA2) (AID 2282942). As to conditions: HepG2 cis-reporter transcription factor activity, 24 h; actives raise or lower the signal. An outline of the steps:
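Multiplexed cis-element reporter assay in transiently transfected HepG2. Twenty-four hours post-dosing, RNA was reverse-transcribed, amplified, FAM-labelled, HpaI-digested and separated by CE. Activity gain or loss relative to DMSO.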

Experiment [9] can be described thus: ATG_FoxO_CIS: Attagene CIS-FACTORIAL HepG2 Assay for human Forkhead box O (FoxO) (AID 2282943). The settings on record: HepG2 Attagene cis-reporter, FoxO element, mRNA; actives raise or lower the signal. An outline of the steps: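 24 h chemical exposure, HepG2 with transient cis-MRTU transfection. RNA extraction, oligo(dT) RT, reporter-specific PCR, primer-extension labelling, HpaI digestion, CE fragment analysis; bidirectional fit, DMSO baseline.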

Experiment [10] is described as follows: ATG_GATA_CIS: Attagene CIS-FACTORIAL HepG2 Assay for human GATA Binding Protein (AID 2282944). The settings on record: HepG2 GATA cis-element reporter, Attagene multiplex mRNA; actives raise or lower the signal. An outline of the steps:
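Endogenous transcription factor activity was captured through cis-promoter-driven reporters in transfected HepG2 cells. After 24 h exposure, reporter transcripts were quantified by RT-PCR with fluorescent capillary electrophoresis, and responses fitted both directions against DMSO.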

A short description of experiment [11]: ATG_ISRE_CIS: Attagene CIS-FACTORIAL HepG2 Assay for human Interferon Regulatory Factor 1 (IRF1) binding to an Interferon-Stimulated Response Element (ISRE) (AID 2282948). The settings on record: HepG2 ISRE cis-reporter (Attagene), mRNA transcription readout; actives raise or lower the signal. A digest of the protocol: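 Transfected HepG2 (multiple reporter transcription units, cis elements) dosed 24 h. RNA → oligo(dT) RT → PCR → 6-FAM primer extension → HpaI → CE. DMSO = negative control/baseline.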

Experiment [12] in a line: ATG_M_32_CIS: Attagene CIS-FACTORIAL HepG2 Assay for M32 Transcription Factor (Internal Marker) (AID 2282949).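 Note: background control marker of the multiplexed CIS panel rather than a real target.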 The settings on record: HepG2 Attagene cis-factorial M32 reporter, mRNA; actives raise or lower the signal. A digest of the protocol:
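Internal background marker read-out: RT-PCR/capillary electrophoresis fluorescence of reporter transcripts from transiently transfected HepG2 cells after 24 h chemical exposure. Activity fitted bidirectionally relative to DMSO negative control.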

Experiment [13] concerns the target Hepatocyte nuclear factor 6 (Homo sapiens) (UniProt Q9UBC0). Put plainly: ATG_HNF6_CIS: Attagene CIS-FACTORIAL HepG2 Assay for human Hepatocyte Nuclear Factor 6 (HNF6) (AID 2282952). As to conditions: HepG2 Attagene cis-factorial HNF6 reporter transcription; actives raise or lower the signal. An outline of the steps:
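HepG2, transient MRTU transfection (cis promoters); 24 h chemical exposure; total RNA → oligo(dT) RT → PCR → 6-FAM labelling → HpaI cut → CE; bidirectional fit vs DMSO.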

Experiment [14] has as its target Heat shock factor protein 1 (Homo sapiens) (UniProt Q00613). Put plainly: ATG_HSE_CIS: Attagene CIS-FACTORIAL HepG2 Assay for human Heat Shock Transcription Factor 1 (HSE) (AID 2282953). The settings on record: HepG2 HSE cis-reporter, Attagene RNA transcription; actives raise or lower the signal. A digest of the protocol:
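Cells were transfected with cis-element-driven reporter constructs, dosed for 24 h, then total RNA was reverse-transcribed and reporter cDNA amplified, FAM-labelled and digested with HpaI. Fragments were resolved by capillary electrophoresis; gain or loss was fitted against DMSO.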

Experiment [15] is described as follows: ATG_MRE_CIS: Attagene CIS-FACTORIAL HepG2 Assay for human Metal Responsive Element (MRE) (AID 2282954). As to conditions: HepG2 MRE cis-reporter transcription, Attagene multiplex; actives raise or lower the signal. A digest of the protocol: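 HepG2 cells transiently transfected with multiple cis-element reporter units measure endogenous MTF1-driven transcription. After 24 h compound exposure, reporter mRNA is quantified by RT-PCR with 6-FAM labelling, HpaI digestion and capillary electrophoresis; bidirectional fits versus DMSO.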

The target in experiment [16] is Paired box protein Pax-6 (Homo sapiens) (UniProt P26367). Put plainly: ATG_Pax6_CIS: Attagene CIS-FACTORIAL HepG2 Assay for human Paired Box 6 (PAX6) (AID 2282956). The settings on record: HepG2 CIS-FACTORIAL PAX6 reporter transcription, RNA readout; actives raise or lower the signal. A digest of the protocol:
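Transient MRTU transfection of HepG2 → compound exposure 24 h → TriZol RNA, oligo(dT) RT → PCR, 6-FAM primer extension, HpaI cut → capillary electrophoresis; activity fitted both directions against DMSO.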

A short description of experiment [17]: ATG_PXRE_CIS: Attagene CIS-FACTORIAL HepG2 Assay for human Pregnane X Receptor Element (PXRE) (AID 2282957). The settings on record: HepG2 Attagene CIS-FACTORIAL PXRE reporter, mRNA; actives raise or lower the signal. A digest of the protocol: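 Transfect HepG2 with MRTUs (cis promoter elements); dose chemical, incubate 24 h; isolate RNA, RT with oligo(dT), PCR, 6-FAM label, HpaI cut, CE. Gain/loss fit vs DMSO.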

Experiment [18] in a line: ATG_Sox_CIS: Attagene CIS-FACTORIAL HepG2 Assay for human SRY-box transcription factor (SOX) (AID 2282960). As to conditions: HepG2 Attagene cis-factorial SOX reporter, mRNA; actives raise or lower the signal. A digest of the protocol: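 Fluorescence-labelled cDNA fragments from reporter transcripts, sized by CE, give the signal. Cells: HepG2, transiently transfected with cis-regulated reporter units. Exposure 24 h; DMSO negative control; bidirectional curve fitting.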

Experiment [19] in a line: ATG_SREBP_CIS: Attagene CIS-FACTORIAL HepG2 Assay for human Sterol Regulatory Element Binding (SREBP) (AID 2282962). As to conditions: HepG2 Attagene cis-factorial SREBP reporter, mRNA; actives raise or lower the signal. An outline of the steps: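 Transfected HepG2 (cis-regulated reporter library, endogenous TFs) → compound 24 h → total RNA → oligo(dT) RT → reporter-specific PCR → FAM primer extension, HpaI cut → CE fluorescence. Fit bidirectional vs DMSO.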

The target of experiment [20] is Androgen receptor (Homo sapiens) (UniProt P10275). Put plainly: ATG_AR_TRANS: Attagene TRANS-FACTORIAL HepG2 Assay for human Androgen Receptor (AR) (AID 2282973; active = hit-call score of the fitted dose curve at least 0.9, where 1 is the maximum). The settings on record: HepG2 Attagene TRANS-FACTORIAL AR reporter transcription. An outline of the steps: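 Steps: transfect HepG2 with multiple GAL4-UAS reporter transcription units (TRANS format, exogenous NR-Gal4 protein); dose 24 h; isolate RNA, reverse-transcribe, PCR-amplify, FAM-label, HpaI-digest; resolve by capillary electrophoresis. Positive direction vs DMSO.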
Sequence of Androgen receptor (Homo sapiens) (P10275 whole entry, looked up, the tested form may be a part): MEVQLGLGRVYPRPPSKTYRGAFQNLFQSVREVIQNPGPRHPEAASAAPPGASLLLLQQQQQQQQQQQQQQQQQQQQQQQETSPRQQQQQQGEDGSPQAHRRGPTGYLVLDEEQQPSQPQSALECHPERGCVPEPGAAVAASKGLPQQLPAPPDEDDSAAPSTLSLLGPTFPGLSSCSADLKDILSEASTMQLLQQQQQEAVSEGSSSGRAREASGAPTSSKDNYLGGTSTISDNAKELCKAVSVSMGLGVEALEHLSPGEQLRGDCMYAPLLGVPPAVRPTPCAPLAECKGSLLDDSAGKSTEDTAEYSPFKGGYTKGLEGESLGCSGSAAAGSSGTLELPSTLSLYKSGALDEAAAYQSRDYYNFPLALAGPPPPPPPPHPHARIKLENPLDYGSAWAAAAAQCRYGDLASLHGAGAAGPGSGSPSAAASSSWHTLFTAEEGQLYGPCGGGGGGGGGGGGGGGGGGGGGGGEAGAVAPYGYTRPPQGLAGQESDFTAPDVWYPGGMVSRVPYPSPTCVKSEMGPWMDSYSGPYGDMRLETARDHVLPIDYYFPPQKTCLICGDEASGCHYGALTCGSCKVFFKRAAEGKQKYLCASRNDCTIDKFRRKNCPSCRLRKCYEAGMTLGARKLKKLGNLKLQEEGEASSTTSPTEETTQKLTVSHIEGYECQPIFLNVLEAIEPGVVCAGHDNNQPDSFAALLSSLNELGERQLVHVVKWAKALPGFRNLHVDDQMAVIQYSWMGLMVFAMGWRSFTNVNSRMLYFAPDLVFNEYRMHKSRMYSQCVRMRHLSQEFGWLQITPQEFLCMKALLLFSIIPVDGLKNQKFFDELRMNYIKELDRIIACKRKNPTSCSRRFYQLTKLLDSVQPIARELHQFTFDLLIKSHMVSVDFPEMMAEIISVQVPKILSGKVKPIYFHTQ

Sequence of Heat shock factor protein 1 (Homo sapiens) (Q00613 whole entry, looked up, the tested form may be a part): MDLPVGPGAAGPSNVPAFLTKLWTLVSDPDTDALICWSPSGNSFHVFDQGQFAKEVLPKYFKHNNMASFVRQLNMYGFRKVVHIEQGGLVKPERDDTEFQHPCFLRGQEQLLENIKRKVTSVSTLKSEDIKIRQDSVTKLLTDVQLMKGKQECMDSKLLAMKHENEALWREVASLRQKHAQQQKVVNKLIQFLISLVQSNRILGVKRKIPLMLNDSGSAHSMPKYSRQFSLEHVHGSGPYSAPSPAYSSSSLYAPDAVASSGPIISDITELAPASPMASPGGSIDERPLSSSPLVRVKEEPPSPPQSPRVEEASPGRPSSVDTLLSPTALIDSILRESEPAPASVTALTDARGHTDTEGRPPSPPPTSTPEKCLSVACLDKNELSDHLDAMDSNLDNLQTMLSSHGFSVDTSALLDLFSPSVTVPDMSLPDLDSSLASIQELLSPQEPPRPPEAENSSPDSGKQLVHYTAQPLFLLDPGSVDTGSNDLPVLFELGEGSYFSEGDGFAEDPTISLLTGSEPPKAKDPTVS
Sequence of Transcription factor E2F1 (Homo sapiens) (Q01094 whole entry, looked up): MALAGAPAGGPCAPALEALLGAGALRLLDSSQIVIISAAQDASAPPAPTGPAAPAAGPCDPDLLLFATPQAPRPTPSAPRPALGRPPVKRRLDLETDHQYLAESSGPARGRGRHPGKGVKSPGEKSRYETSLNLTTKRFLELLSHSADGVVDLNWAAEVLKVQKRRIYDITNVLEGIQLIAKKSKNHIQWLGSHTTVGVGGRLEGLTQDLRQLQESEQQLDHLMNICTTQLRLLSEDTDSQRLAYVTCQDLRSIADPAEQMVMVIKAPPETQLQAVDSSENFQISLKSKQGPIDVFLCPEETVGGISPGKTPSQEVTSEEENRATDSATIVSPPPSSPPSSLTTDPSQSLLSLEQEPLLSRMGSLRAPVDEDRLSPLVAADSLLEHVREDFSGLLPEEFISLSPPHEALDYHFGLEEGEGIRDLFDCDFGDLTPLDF
Sequence of Paired box protein Pax-6 (Homo sapiens) (P26367 whole entry, looked up): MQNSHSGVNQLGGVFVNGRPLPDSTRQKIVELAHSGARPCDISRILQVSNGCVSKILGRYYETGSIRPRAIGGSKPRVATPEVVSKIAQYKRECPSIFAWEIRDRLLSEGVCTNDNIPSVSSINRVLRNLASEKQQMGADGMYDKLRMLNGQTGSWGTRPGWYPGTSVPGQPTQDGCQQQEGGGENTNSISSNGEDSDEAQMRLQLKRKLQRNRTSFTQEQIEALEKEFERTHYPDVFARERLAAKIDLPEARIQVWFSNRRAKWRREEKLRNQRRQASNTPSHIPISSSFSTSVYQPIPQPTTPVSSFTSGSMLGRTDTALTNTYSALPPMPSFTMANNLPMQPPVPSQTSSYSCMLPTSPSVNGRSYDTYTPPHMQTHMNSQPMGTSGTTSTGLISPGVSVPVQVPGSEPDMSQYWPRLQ
Sequence of Hepatocyte nuclear factor 3-beta (Homo sapiens) (Q9Y261 whole entry, looked up): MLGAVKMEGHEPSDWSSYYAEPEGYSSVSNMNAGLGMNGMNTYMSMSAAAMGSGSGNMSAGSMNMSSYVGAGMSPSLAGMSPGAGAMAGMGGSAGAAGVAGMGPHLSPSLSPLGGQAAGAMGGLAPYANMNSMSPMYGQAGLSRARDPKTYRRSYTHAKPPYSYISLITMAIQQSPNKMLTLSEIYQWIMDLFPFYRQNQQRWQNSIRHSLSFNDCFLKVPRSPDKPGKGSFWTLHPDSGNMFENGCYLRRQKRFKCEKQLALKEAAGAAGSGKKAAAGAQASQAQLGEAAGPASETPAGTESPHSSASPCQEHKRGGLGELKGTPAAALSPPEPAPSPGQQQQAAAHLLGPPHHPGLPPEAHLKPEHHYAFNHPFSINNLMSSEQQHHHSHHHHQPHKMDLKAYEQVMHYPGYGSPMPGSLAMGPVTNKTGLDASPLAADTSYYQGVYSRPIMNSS
Sequence of Hepatocyte nuclear factor 6 (Homo sapiens) (Q9UBC0 whole entry, looked up): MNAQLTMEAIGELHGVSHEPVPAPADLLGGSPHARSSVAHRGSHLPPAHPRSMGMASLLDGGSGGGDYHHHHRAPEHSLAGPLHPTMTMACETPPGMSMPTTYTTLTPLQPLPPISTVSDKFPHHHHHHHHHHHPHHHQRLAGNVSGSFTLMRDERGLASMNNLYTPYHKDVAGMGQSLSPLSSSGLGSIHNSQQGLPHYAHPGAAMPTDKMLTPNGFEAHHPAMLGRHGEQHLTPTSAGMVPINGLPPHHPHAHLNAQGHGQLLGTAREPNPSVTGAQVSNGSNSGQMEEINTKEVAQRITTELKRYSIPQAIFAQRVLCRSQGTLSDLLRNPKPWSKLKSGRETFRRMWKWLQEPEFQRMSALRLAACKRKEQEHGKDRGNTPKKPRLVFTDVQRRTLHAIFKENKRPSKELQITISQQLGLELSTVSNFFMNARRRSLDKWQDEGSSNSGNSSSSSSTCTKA

As to `CC(C)C#N`, the call in experiment [1], in [2], in experiment [3], in experiment [4], in experiment [5] and in [6] was inactive. Besides, the call in experiment [7], in experiment [8], in experiment [9], in experiment [10], in experiment [11] and in experiment [12] was inactive. The call in experiment [13], in experiment [14], in experiment [15], in experiment [16], in experiment [18] and in experiment [19] was inactive. Further, the AC50 in experiment [17] was 27.6 µM (active).
On to `C=CCN(CC=C)C(=O)C(Cl)Cl`, for which the molecule was called inactive in experiment [1], in experiment [2], in experiment [3], in experiment [4], in experiment [5] and in [6]. In addition, the outcome in experiment [7], in experiment [8], in [9], in experiment [10], in experiment [11] and in experiment [12] was inactive. Also, the call in experiment [13], in [14], in experiment [15], in experiment [16], in experiment [18] and in experiment [19] was inactive. In experiment [17], the concentration at half-maximal activity (AC50) was 43.9 µM (active).
As to `CCc1cccc(C)c1N(C(=O)CCl)[C@@H](C)COC`, the outcome in experiment [1], in experiment [2], in experiment [3], in [4], in experiment [5] and in experiment [7] was inactive. The molecule was called inactive in [8], in [9], in [10], in experiment [11], in [12] and in experiment [13]. For the same molecule, the molecule was called inactive in experiment [14], in experiment [16], in experiment [18] and in [19]. Besides, the AC50 was 57.9 µM (active) in experiment [6], 31.3 µM (active) in experiment [15] and 0.474 µM (active) in [17].
In the case of `CCc1cc(C)cc(CC)c1-c1c(OC(=O)C(C)(C)C)n2n(c1=O)CCOCC2`, the call in experiment [1], in experiment [2], in [3], in [5], in experiment [6] and in [7] was inactive. Also, the call in experiment [8], in [9], in experiment [10], in experiment [11], in experiment [12] and in experiment [13] was inactive. The molecule was called inactive in [14], in experiment [15], in experiment [16], in [18] and in experiment [19]. Further, the AC50 in experiment [4] was 25.8 µM (active); in experiment [17] it was 9.48 µM (active).
Take `CC(C)C(=O)Cl`: the molecule was classed as inactive in [1], in experiment [2], in experiment [3], in [4], in experiment [5] and in [6]. Also, the result in [7], in experiment [8], in [9], in experiment [10], in experiment [11] and in [12] was inactive. Moreover, the result in experiment [13], in experiment [14], in [15], in experiment [16], in experiment [17] and in experiment [18] was inactive. For the same molecule, the outcome in experiment [19] and in experiment [20] was inactive.
